About 14,000 (4.5%) of roughly 310,000 compounds showed an effect of 50% or more. The effect is printed as a negative number. This is one part of a sample in which strong results are shown more often than they occur.
What follows are molecules tested against human ether-à-go-go-related gene (hERG) potassium channel (human, UniProt Q12809) (assay: primary screen, population patch clamp on CHO cells stably expressing hERG; higher = less effect of the substance).
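Note: peak tail current of the secondary pulse compared with the same well before compound.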

Sequence of human ether-à-go-go-related gene (hERG) potassium channel (Q12809 whole entry, looked up): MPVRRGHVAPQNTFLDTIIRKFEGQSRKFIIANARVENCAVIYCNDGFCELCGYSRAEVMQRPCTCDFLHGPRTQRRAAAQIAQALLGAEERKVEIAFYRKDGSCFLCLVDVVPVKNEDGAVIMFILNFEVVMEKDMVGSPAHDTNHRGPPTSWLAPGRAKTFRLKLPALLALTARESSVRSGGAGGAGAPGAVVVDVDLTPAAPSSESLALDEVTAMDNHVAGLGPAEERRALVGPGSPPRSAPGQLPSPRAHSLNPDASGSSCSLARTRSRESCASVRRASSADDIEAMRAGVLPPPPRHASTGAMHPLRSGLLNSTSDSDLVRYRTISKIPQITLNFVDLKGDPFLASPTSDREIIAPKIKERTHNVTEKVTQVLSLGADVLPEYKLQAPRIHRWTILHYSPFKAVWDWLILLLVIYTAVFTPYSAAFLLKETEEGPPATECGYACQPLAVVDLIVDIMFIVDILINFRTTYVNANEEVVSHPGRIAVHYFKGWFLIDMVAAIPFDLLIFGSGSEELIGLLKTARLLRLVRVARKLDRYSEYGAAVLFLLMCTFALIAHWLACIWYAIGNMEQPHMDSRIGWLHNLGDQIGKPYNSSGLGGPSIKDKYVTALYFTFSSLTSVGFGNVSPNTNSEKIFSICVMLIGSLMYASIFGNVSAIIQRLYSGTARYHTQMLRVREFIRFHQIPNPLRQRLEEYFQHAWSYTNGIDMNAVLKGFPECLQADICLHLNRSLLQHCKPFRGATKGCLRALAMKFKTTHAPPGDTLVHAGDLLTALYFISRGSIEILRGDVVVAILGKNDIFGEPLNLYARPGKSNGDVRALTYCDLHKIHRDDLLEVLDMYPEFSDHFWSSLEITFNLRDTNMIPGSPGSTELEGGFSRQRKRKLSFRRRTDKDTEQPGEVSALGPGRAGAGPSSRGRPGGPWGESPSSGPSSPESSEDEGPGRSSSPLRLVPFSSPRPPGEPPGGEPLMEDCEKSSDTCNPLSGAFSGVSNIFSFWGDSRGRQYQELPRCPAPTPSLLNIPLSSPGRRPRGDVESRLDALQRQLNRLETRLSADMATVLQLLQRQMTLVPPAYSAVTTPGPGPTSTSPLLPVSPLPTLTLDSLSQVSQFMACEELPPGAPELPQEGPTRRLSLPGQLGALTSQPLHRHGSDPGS

SMILES	hERG current change (%, negative = inhibition) at 10uM [%]
CCCCc1ccc(NC(=O)CSc2nc(=O)n(CCN(CC)CC)c3c2CCCC3)cc1	-66.7
Cc1ccc(C(=O)COC(=O)c2ccccc2N2C(=O)C3C4CCC(C4)C3C2=O)cc1C (stereo not shown)	-19.2
Cc1ccc(C(=O)CSc2ccccn2)cc1	-7.25
O=C1NC(Cc2c[nH]c3ccccc23)C(=O)N1c1ccc(F)cc1 (stereo not shown)	12.4
CN(C)CC#CCC(O)(c1ccccc1)c1ccccc1	-2.15
O=C(CSc1nc2c(c(C(F)(F)F)n1)CCc1ccccc1-2)NCc1ccccc1	6.56
CC1CCCN(CC(=O)Nc2ccc(S(=O)(=O)N3CCCCC3)cc2)C1 (stereo not shown)	-15.7
COC(=O)c1c(-c2cccs2)csc1NC(=O)CSc1ncnc2sc(C)c(C)c12	0.474
S=C(c1c[nH]c2ccccc12)N1CCCC1	9.74
O=C(O)CCC(=O)Nc1ccc(F)cc1	12.7
CCC(=NCCCn1ccnc1)c1c(O)n(-c2ccccc2)c(=O)[nH]c1=O	7.4
COc1ccccc1C(=O)Nc1ccccc1N1CCN(S(C)(=O)=O)CC1	-62
CCCCCN=CC1=C(O)CC(c2ccccc2)CC1=O (stereo not shown)	-6.98
CCc1ccc(CN2CCC(n3nccc3NC(=O)c3ccccc3)CC2)o1	-36
Cc1ccnc(SC2CC(=O)N(c3ccc([N+](=O)[O-])cc3)C2=O)n1 (stereo not shown)	-26.8
O=C(CN1CCN(c2ccccc2)CC1)Nc1cccc(C(F)(F)F)c1	2
Cl.c1ccc(Nc2nc(N3CCOCC3)c3ccccc3n2)cc1	-14.2
CCOc1cccc2sc(N(CCCN(C)C)C(=O)c3ccc(S(=O)(=O)N4CCCCCC4)cc3)nc12.Cl	7.67
S=C(Nc1ccccc1)Nc1nc2ccccc2n1CCOc1ccc(Br)cc1	11.6
CCc1cc2cc(C(=O)N3CCN(Cc4ccccc4)CC3)sc2s1	-36.7
CC(C)N(Cc1nc(-c2ccc(Cl)cc2)no1)C(=O)CCC1CCCC1	-7.81
CCOC(=O)c1c(OCCO)nn(-c2ccccc2)c1N	14.1
Cl.O=C(c1ccccc1)c1coc2ccc(O)c(CN3CCOCC3)c12	-60.7
CN(CC(=O)Nc1ccc(Cl)c(C(F)(F)F)c1)C(=O)C1CCC1	-14.8

SMILES	hERG current change (%, negative = inhibition) at 10uM [%]
O=C(Nc1ccc(-c2nnc(-c3ccccc3)o2)cc1)C1CCCO1 (stereo not shown)	-13.3
CCCn1c(SCC(=O)NCc2ccccc2)n[nH]c1=O	7.49
O=C(c1ccco1)N1CCN(c2ncnc3sc4c(c23)CCC4)CC1	-56.6
O=C(Nc1ccc(S(=O)(=O)NCC2CCCO2)cc1)c1ccccc1 (stereo not shown)	2.19
CCOC(=O)CNC(=O)C1CCN(S(=O)(=O)c2ccc(-c3nn[nH]n3)cc2)CC1	8.58
O=C(CCC1CCN(C(=O)Cc2c(F)cccc2F)CC1)NC1CC1	11.9
CC(C)Cc1nnc(NC(=O)C2CCN(C(=O)c3ccc(Cl)cc3)CC2)s1	-29.2
CCOC(=O)N1CCC(NC(=O)c2cccc3c2C(=O)N(Cc2cccnc2)C3)CC1	-13.9
Cc1ccccc1N1CCN(C2CCCN(C(=O)CCN3CCCO3)C2)CC1 (stereo not shown)	-0.397
CCNC(=O)/C(=C/c1cccc([N+](=O)[O-])c1)NC(=O)c1ccc(C)cc1	-58.1
Cc1cc(NC(=O)C(=O)NCCN2CCN(S(C)(=O)=O)CC2)ccc1Br	-21.3
O=C(Cn1cnc2ccccc2c1=O)Nc1nnc(SCc2ccc(Cl)cc2)s1	10.9
N#Cc1nc(-c2ccco2)oc1N1CCN(c2cccc(Cl)c2)CC1	-16.1
Cc1ccc(CSc2ncnc3ccccc23)cc1	11.3
Cc1cc(/C=C2/C(=N)N3C(=NC2=O)SN=C3S(C)(=O)=O)c(C)n1-c1ccccc1	0.917
COc1ccc(C(CC(=O)N2CCCCC2)C(C)C)cc1 (stereo not shown)	15.8
C#CCOCCOCCOCCNc1nc(N2CCN(C(=O)[C@H]([C@@H](C)CC)n3cc([C@@H](N)CO)nn3)CC2)nc(N2CCN(C(=O)[C@H](CCCCN)n3cc([C@@H](N)CC(C)C)nn3)CC2)n1.Cl	-0.687
CC(C)(O)C#Cc1ccc(CN2CCCC(CO)(Cc3cccc(Cl)c3)C2)cc1 (stereo not shown)	-6.28
C=CCO/N=C/C1C(=O)CC(C)(C)CC1=O	10.9
Cc1ccc(NN2C(=O)C=C(c3ccc(Cl)cc3)C2=O)cc1	13.9
COc1cc(/C=N/N2CCN(c3ccc(Cl)cc3)CC2)cc(OC)c1OC(C)=O	9.63
COc1ccc(C(=O)N2CCOCC2)cc1S(=O)(=O)N1CCCc2ccccc21	-31.4
COc1c(C=O)cc2c3c1CCCN3CCC2	23.3
Cl.N#Cc1ccc(OCC(=O)N2CCN(Cc3ccc4c(c3)OCO4)CC2)cc1	-68.1

SMILES	hERG current change (%, negative = inhibition) at 10uM [%]
COc1ccc(/C=N/N2C(=O)C3C4C=CC(C4)C3C2=O)cc1[N+](=O)[O-] (stereo not shown)	-6.14
CCNc1oc(-c2cccc3ccccc23)nc1C#N	15.7
COCCNC(=O)c1csc(Nc2cccc3ccccc23)n1	-35.9
O=C(NCCc1ccccc1F)/C(=C/c1cccnc1)NC(=O)c1ccccc1	-52.2
C=CCn1c(=O)n2ncnc2c2c3c(sc21)CCCC3	-59.3
COc1cccc2cc(C(=O)N3CCN(C(=O)c4ccccc4)CC3)c(=O)oc12	7.71
CCCCn1nnnc1SCC(=O)Nc1ccc(C)cc1	2.26
CC(C)CCCN1C(N(C)C)=NC[C@@H]1Cc1ccccc1	-24.9
COc1ccc(CC2(CO)CCN(Cc3cccnc3)CC2)cc1	-40.3
CC1CCC2(CC1)NC(=O)N(CC(=O)Nc1cccc(C#N)c1)C2=O (stereo not shown)	9.8
O=C(NCCC1CCCCN1S(=O)(=O)c1ccccc1)C(=O)Nc1ccccc1 (stereo not shown)	-12.3
Cc1ccc(C)c(S(=O)(=O)N2CCN(C(=O)Cn3c(C(F)(F)F)nc4ccccc43)CC2)c1	-1.16
CC(C)C(NC(=O)CN(c1cccc(F)c1)S(C)(=O)=O)C(C)C	1.21
O=[N+]([O-])c1cc(/C=N/O)ccc1Oc1ccccc1Cl	-16
C=CCn1c(SCC(=O)Nc2cccnc2Cl)nnc1-c1ccccc1F	-15.5
CC(C)OCCCNC(=O)c1cn(C)c2ccc(S(=O)(=O)N(C)C3CCCCC3)cc2c1=O	-22
CC(C)C(=O)Nc1ccc2c(c1)C(=O)NC2=O	14.3
COc1cc2nc(C(C)(C)C)oc(=O)c2cc1OC	10.6
CN(C)CCCN(C(=O)c1cccc(N2C(=O)CCC2=O)c1)c1nc2cc3c(cc2s1)OCO3.Cl	-24
Cc1ccc(OCC(=O)Nc2ccc3c(c2)nc(CCN2CCC(C)CC2)n3C)cc1	-70.6
Cc1ccc(-c2csc(NC(=O)CCNC(=O)c3ccco3)n2)cc1	5.76
C=CCn1c(SCc2c(F)cccc2Cl)nnc1-c1ccco1	-19.3
COc1ccc(O)c(CN2CCN(C/C=C/c3ccccc3)CC2)c1	-51.9
Cc1cccc(N2CCN(C(=O)Cn3cccc3)CC2)c1C	2.77

SMILES	hERG current change (%, negative = inhibition) at 10uM [%]
O=C(NCC(c1ccco1)N1CCc2ccccc21)c1ccccc1 (stereo not shown)	-3.78
COc1cccc(OC)c1C(=O)Nc1ccc(CN2CCCCC2)cc1	10.6
CN(Cc1ccccc1)C(=O)c1nc[nH]c1C(=O)N1CCN(C(=O)OC(C)(C)C)CC1	11.2
COc1cccc(C2=CC(c3ccc(C)cc3)n3ncnc3N2)c1 (stereo not shown)	-52.4
COCC(C)NCc1cccc2ccccc12.O=C(O)C(=O)O (stereo not shown)	-0.173
CC1CCN(C(=O)CN(c2ccc3c(c2)OCCO3)S(=O)(=O)c2ccccc2)CC1	-26.6
Cc1ccc(CN2CCN(CCCn3cccn3)CC2CCO)cc1 (stereo not shown)	-66.9
CCN(CC)S(=O)(=O)c1cccc(-c2nnc(SCC(=O)NC)n2N)c1	8.5
O=C(CCC(=O)N1CCCC1)Nc1ccc([N+](=O)[O-])cc1	-1.25
CCN1CCCC1CNC(=O)c1ccc(Sc2ccc(F)cc2)c([N+](=O)[O-])c1 (stereo not shown)	-66.5
Cc1cc(OCC(=O)NCc2ccccn2)cc(C)c1Br	-69.4
O=C(CSc1ccc(-c2ccco2)nn1)Nc1ccc(F)cc1	-68.5
COc1ccc(-c2nnc(SCc3nnc(-c4ccccc4)o3)n2C)cc1OC	-54.3
COc1ccc(C(C)=O)cc1CN1CC=C(c2ccccc2)CC1	-17
CN(CC(=O)NCCc1ccccn1)S(=O)(=O)c1ccc(Cl)cc1	-17
Nc1[nH]c2cc([N+](=O)[O-])ccc2c1-c1ccccn1	20.1
Cc1cc(=O)oc2cc(OCC(=O)NC3CCCC3)ccc12	-67.2
Cc1cccc(-c2nc(Nc3cccc(O)c3)c3ccccc3n2)c1	21.8
Cc1cc(OCC(O)CN2CCc3ccccc3C2)cc(C(C)C)c1.Cl (stereo not shown)	-56.2
C=CCN1CCN(C(=O)CCCc2ccccc2)CC1	26.1
O=[N+]([O-])c1c(Nc2ccc(O)cc2)cc(Cl)c2nonc12	-26.1
CNC(=O)c1[nH]cnc1C(=O)N[C@@H](CC(C)C)C(=O)OCc1ccccc1	-58.2
